Several values for one entry are separate records, joined by “and”; a condition that tells them apart may be missing. Identical values can stand only once. Records with an inconclusive call do not appear. A call without a number means that no potency is given here. Values without a mark were called inactive. Activity calls are given as the source filed them. The call rests on the fitted dose curve; in most records, active means well fitted cell-killing curve with a large enough effect in the repeat runs; inconclusive means weak or mixed curves, or effect the other way; inactive means flat fitted curve, though single readings scatter.
experiment: cAMP Responsive Elements (CRE) small molecule agonists, cell-based qHTS assay: qHTS cell viability counter screen (AID 2060914); details: CRE-bla HEK293T viability, CellTiter-Glo luminescence, 5 h; series mostly up to 92.4 µM;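 further: viability read after 3 h of compound exposure; nearly all actives have a fitted effect of over 50% in size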
From the text: National Center for Advancing Translational Sciences [NCATS]
Division of Preclinical Innovation [DPI]
U.S. Environmental Protection Agency [EPA]
National Institutes of Environmental Health Sciences [NIEHS]
National Toxicology Program [NTP]
U.S. Food and Drug Administration [FDA]
CREB (cyclic-AMP Responsive Element Binding Protein) is a cellular transcription factor. It binds to certain DNA sequences called cAMP Responsive Elements (CRE) and regulates the transcription of the genes. […] This cell line can be used to find agonists/antagonists of the cyclic AMP signaling pathway. The activation of the report gene under culture conditions can be detected by fluorescence intensity. This cell line has been used to screen the Tox21 10K compound library to identify agonists that induce oxidative stress. The cytotoxicity of the Tox21 compound library against the CRE-bla cell line was tested in parallel by measuring the cell viability using CellTiter-Glo assay (Promega, Madison, WI) in the same wells.
Tox21 Assay Protocol Summary:
CRE-bla Hek 293T cells were suspended in assay medium (DMEM containing 10% dialyzed FBS, 0.1 mM NEAA, 1 mM sodium pyruvate and 25 mM HEPES) and dispensed at 2,000 cells/5 uL /well into 1536-well black wall/clear bottom plates using a Multidrop Combi (ThermoFisher Scientific, Waltham, MA) dispenser. After the assay plates were incubated at 37 C/5% CO2 for 18 hrs, 23 nL of compounds dissolved in DMSO, positive controls or DMSO only was transferred to the assay plate by a pintool workstation (Kalypsys, San Diego, CA). After the plates were incubated at 37 C/5% CO2 for 3 hrs, 1 uL of LiveBLAzer B/G FRET substrate (Invitrogen, Carlsbad, CA) was added to each well using Bioraptr Flying Reagent Dispenser (FRD, Aurora Discovery, San Diego, CA). The plates were incubated at room temperature for 2 h, then fluorescence intensities were measured using an Envision plate reader (PerkinElmer, Shelton, CT) at Excitation 405nm, Emission 460nm and 530nm. The % activity was determined from the ratio of 460nm/530nm. For cell viability readout that measures cytotoxicity, 4 uL /well of CellTiter-Glo reagent was added into the assay plates using Bioraptr FRD. After 30 min incubation at room temperature, the luminescence intensity in the assay plates was measured using a ViewLux (PerkinElmer, Shelton, CT) plate reader.

SMILES | Potency | activity change, negative = cytotoxicity
Clc1ccc(C(Cn2ccnc2)OCc2ccsc2Cl)c(Cl)c1 (stereo not given) | inactive | 
NC(=O)c1ccccc1[N+](=O)[O-] | inactive | 
OC1CCCCCCCCCCC1 | inactive | 
O=C(O)c1ccc2cc(C(=O)O)ccc2c1 | inactive | 
CC(C)=CCCC(C)CCO (stereo not given) | inactive | 
CCCCCCCC/C=C\CCCCCCCC(N)=O | inactive | 
CCCCC1CCC(O)CC1 (stereo not given) | inactive | 
C[C@@H]1CCC[C@H](C)N1CCCC(O)(c1ccccc1)c1ccccn1 (stereo not given in full) | inactive | 
CN(C)CC[C@@H](c1ccc(Br)cc1)c1ccccn1 | inactive | 
CC1=CC(C)C(C=O)CC1 (stereo not given) | inactive | 
CC[C@H]1CN2CCc3cc(OC)c(OC)cc3[C@@H]2C[C@@H]1C[C@H]1NCCc2cc(OC)c(OC)cc21 | inactive | 
Nc1ccc(C(=O)NCC(=O)O)cc1 | inactive | 
Cc1c(C(=O)NN2CCCCC2)nn(-c2ccc(Cl)cc2Cl)c1-c1ccc(Cl)cc1 | inactive | 
c1cc(N(CC2CO2)CC2CO2)ccc1Cc1ccc(N(CC2CO2)CC2CO2)cc1 (stereo not given) | inactive | 
CN(C)CCN1C(=O)c2ccccc2N(C)c2ccccc21 | inactive | 
COc1cc([C@@H]2c3cc4c(cc3[C@H](O)[C@H]3COC(=O)[C@H]23)OCO4)cc(OC)c1OC | inactive | 
Oc1ccc2c(c1)CCC2 | inactive | 
CC(C)OC(=O)OCOP(=O)(CO[C@H](C)Cn1cnc2c(N)ncnc21)OCOC(=O)OC(C)C | inactive | 
CCN(CC)CCCC(C)Nc1ccnc2cc(Cl)ccc12 (stereo not given) |  | -0.2% [at 8.39 µM] and -0.0045% [at 18.9 µM]
C=C1C[C@]23C[C@@]1(O)CC[C@H]2[C@@]12C=C[C@H](O)[C@@](C)(C(=O)O1)[C@H]2[C@@H]3C(=O)O | inactive | 

SMILES | Potency | activity change, negative = cytotoxicity
CC(=O)Nc1c(I)cc(I)c(C(=O)O)c1I | inactive | 
Cc1cc(O)c(Cl)c(C)c1Cl | inactive | 
CC/C=C\C#N | inactive | 
CCCCCCOC(=O)CCCCC | inactive | 
CC1(C)[C@@H]2CC[C@@]1(C)C(=O)C2 | inactive | 
CC(C)=CCC[C@H](C)CC=O | inactive | 
O=C(O)c1cccc(C(=O)O)n1 | inactive | 
CN1CCc2cccc3c2[C@H]1Cc1ccc(O)c(O)c1-3 | inactive | 
Nc1cccc(S(=O)(=O)O)c1 | inactive | 
C1COC(NC(C2CC2)C2CC2)=N1 | inactive | 
COC(=O)Cc1cccc2ccccc12 | inactive | 
O=C(NCCN1CCOCC1)c1ccc(Cl)cc1 | inactive | 
CCCC(=O)OC/C=C(\C)CCC=C(C)C | inactive | 
N[C@H]1C(O)O[C@H](CO)[C@H](O)[C@@H]1O (stereo not given in full) | inactive | 
CCCCCCCCCCCCCCC(=O)NC(CO)CCCCCCCCCCCCCC (stereo not given) | inactive | 
COC(=O)Nc1ccc(Cl)c(Cl)c1 | inactive | 
CC(C)c1c(C(=O)Nc2ccccc2)c(-c2ccccc2)c(-c2ccc(F)cc2)n1CC[C@@H](O)C[C@@H](O)CC(=O)O | inactive | 
CC(=O)c1ccc2ccc3ccccc3c2c1 | inactive | 
OCC(O)CS (stereo not given) | inactive | 
CC(CO)CO | inactive | 
